Screening results deposited in PubChem BioAssay by The Scripps Research Institute Molecular Screening Center.
The sample as a whole holds a higher share of hits than the screen did.
TbREL1 inh = TbREL1 RNA ligase inhibitors, primary screen, biochemical, FRET fluorescence. inhibition, % at 9.66 µM. TbREL1 RNA ligation. RNA-editing ligase 1, mitochondrial (Trypanosoma brucei brucei), P86926. 89,000 tested, 0.49% active. AID 1117264, 2014;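 active = inhibition above the mean inhibition across all screened compounds plus 3 SD, cut at about 11% in these data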;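 also: 0% = plate median of test wells and 100% = NSC42067 control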
Target sequence (P86926 whole entry, looked up): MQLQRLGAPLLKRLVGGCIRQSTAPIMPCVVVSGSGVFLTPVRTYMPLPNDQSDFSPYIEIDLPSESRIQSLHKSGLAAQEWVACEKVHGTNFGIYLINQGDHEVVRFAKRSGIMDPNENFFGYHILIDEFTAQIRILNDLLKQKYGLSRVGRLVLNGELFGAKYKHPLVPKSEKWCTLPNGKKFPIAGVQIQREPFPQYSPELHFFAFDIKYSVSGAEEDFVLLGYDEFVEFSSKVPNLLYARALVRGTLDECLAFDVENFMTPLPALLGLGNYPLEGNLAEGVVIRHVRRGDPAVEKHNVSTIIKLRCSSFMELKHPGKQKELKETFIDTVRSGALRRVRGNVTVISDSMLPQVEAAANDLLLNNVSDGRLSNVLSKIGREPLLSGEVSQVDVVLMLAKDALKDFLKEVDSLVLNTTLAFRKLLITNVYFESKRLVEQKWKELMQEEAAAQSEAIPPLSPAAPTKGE
TbREL1 confirm = TbREL1 RNA ligase inhibitors, confirmation, biochemical, FRET fluorescence, triplicate | shares compounds with TbREL1 inh | TbREL1 RNA ligation | inhibition, % at 9.66 µM | 390 tested, 37% active | AID 1117282, 2014;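 active = mean inhibition across replicates above a set limit taken from the earlier primary screen, cut at about 11% in these data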;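 also: 0% = REL1 with substrate and DMSO and 100% = REL1 plus control inhibitor NSC42067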
Numbers without * were called inactive.

SMILES | TbREL1 inh | others
C#CCOCCOCCOCCNc1nc(N2CCN(C(=O)[C@H](CCCN=C(N)N)n3cc(C(N)[C@@H](C)CC)nn3)CC2)nc(N2CCN(C(=O)[C@H](CCC(=O)O)n3cc([C@@H](N)CCCCN)nn3)CC2)n1 (stereo partly specified) | 2
CN1CCN(C(=O)/C=C/c2cn(-c3ccccc3)nc2-c2ccc3c(c2)OCCO3)CC1 | -4
COc1cccc(C(=O)n2ccc3ccc(-c4ccc5ccn(Cc6ccccc6)c5c4)cc32)c1 | -4
COC(=O)C1=C(C)N(Cc2ccccc2)C(=NCc2ccco2)N[C@H]1c1cccc(F)c1 | 5
CCCCCCCCN1C(=O)[C@@H](CC(=O)N2CCN(C(=O)C3CC3)CC2)C[C@@]2(C(=O)OC)C1=C[C@H](C(C)C)O[C@@H]2C1CC1 | 2
CCCC[C@H]1C2CC(OC(=O)Nc3ccccc3Cl)C(C2)[C@H]2CCCCN21 (stereo partly specified) | 4
CN1CCCN(S(=O)(=O)c2ccc3c(c2)CCC(=O)N3)CC1 | -1
COc1ccc(NC(=O)OCCN2CCCC23CCC(c2ccccc2)CC3)cc1 (stereo unspecified) | 0
CCOc1ccccc1C(=O)Nc1ccc2nc(C)[nH]c(=O)c2c1 | 1
O=c1c2c([N+](=O)[O-])cc([N+](=O)[O-])cc2sn1Cc1ccccc1 | -2
O=c1nc2s/c(=C\c3ccco3)c(=O)n2nc1Cc1ccc(F)cc1 | 1
Cn1c(=O)[nH]c2c(Br)nccc21 | 6
CC(=O)Oc1ccc(Cn2c(C)c(C(=O)NCCC#N)sc2=O)cc1 | -2
C=CCn1c(SCC(=O)c2ccc(F)cc2)nnc1-c1ccc(F)cc1 | -6
C[C@@H](O[Si](c1ccccc1)(c1ccccc1)C(C)(C)C)[C@H]1C(=O)N[C@H](Cc2cn(S(=O)(=O)c3ccccc3)c3ccccc23)C(=O)N1C | 5
O[C@@H](Cc1ccccc1)[C@@H](/C=C/c1ccccc1)NCCc1ccccc1 | 11* | TbREL1 confirm=10
O=C(CN1CCOCC1)Nc1ccc2c(c1)OCCO2 | 12* | TbREL1 confirm=5
C=CCc1cccc(CNc2ccc(Br)cc2)c1O | -3
Cc1ccc(NC(=S)NNC(=O)c2cnccn2)cc1 | -12
COc1cc2c(cc1NC(=O)CSc1nnc(-c3cccnc3)n1-c1ccc(Br)cc1)oc1ccccc12 | 11* | TbREL1 confirm=6
Cc1ccc(CSc2nnc(-c3ccccc3)n2Cc2ccco2)cc1 | 2
Nc1cccc(Nc2ccccc2)c1 | -2
O=c1c2c(O)cc(O)cc2oc2c(O)ccc(O[C@H]3O[C@@H](CO)[C@H](O)[C@@H](O)[C@@H]3O)c12 | 5
CCCC1CCC2(CC1)CCC2OC(=O)Nc1ccc(C)cc1 (stereo unspecified) | -1
CCn1c2ccccc2c2cc(NC(=O)COC(=O)c3ccccc3F)ccc21 | 4
SMILES | TbREL1 inh | others
N#CC1=C(N)n2c(s/c(=C\c3ccco3)c2=O)=C(C#N)C1c1ccco1 (stereo unspecified) | 27* | TbREL1 confirm=8
CSc1nnc(SCC(=O)N(C)c2c(N)n(Cc3ccccc3)c(=O)[nH]c2=O)s1 | 7
N#Cc1c(SCC(=O)Nc2nccs2)sc2c(O)cc(=O)[nH]c12 | 38* | TbREL1 confirm=23*
Nn1c(SCC(=O)Nc2cccc(C(F)(F)F)c2)nncc1=O | 5
Cn1c(SCC(=O)Nc2ccc(S(=O)(=O)Nc3nccs3)cc2)nc2sc3c(c2c1=O)CCCC3 | -6
Cc1ccc(N2C(=O)/C(=C\c3ccco3)SC2=S)cc1 | 2
C=CCN=C1NC(c2cccc(F)c2)C(C(=O)OC)=C(C)N1Cc1cccc(C(F)(F)F)c1 (stereo unspecified) | 11* | TbREL1 confirm=12*
O=c1c([N+](=O)[O-])c(Cl)c2ccccc2n1Cc1ccccc1 | 17* | TbREL1 confirm=1
S=C1Nc2ccccc2Sc2ccc(Cl)cc21 | 1
Nc1ccc2c(c1)C(=O)C(=O)c1ccccc1-2 | 61* | TbREL1 confirm=87*
CCOc1ccc(C(=O)N2CCn3c2nc2ccccc23)cc1 | 0
CC(C)[C@H](N)C(=O)N[C@H](C(=O)N1CCC2CCN(Cc3ccccc3)CC21)C(C)C (stereo partly specified) | 3
COCCN=C1N[C@@H](c2ccc(Br)cc2)C(C(=O)OC)=C(C)N1Cc1ccccc1 | 5
Cc1ccccc1N1CCN(C(=O)CN2C(=O)CC(C)(C)S(=O)(=O)c3ccccc32)CC1 | -4
CC(CNC(=O)[C@@H](Cc1ccccc1)NC(=O)[C@H]1O[C@@H](n2ccc(=O)[nH]c2=O)[C@H](O)[C@@H]1O)c1ccccc1 (stereo partly specified) | -2
O=C(c1cc([N+](=O)[O-])cc([N+](=O)[O-])c1)N1CCN(Cc2ccc3c(c2)OCO3)CC1 | -2
N#Cc1ccccc1NC(=S)Nc1ccc(F)cc1 | 3
O=C(O)C1CC=CCC1C(=O)Nc1cc(Cl)ccc1Cl (stereo unspecified) | 1
CN(C)CCCN(C(=O)c1ccc(S(=O)(=O)N2CCCCCC2)cc1)c1nc2c(F)cccc2s1 | 8
COc1ccc(C[C@H]2CN3C(=NC[C@@H]3Cc3ccc(O)cc3)N2CCNC(=O)c2ccc(C)c(Br)c2)cc1 | 9
N=C1S/C(=C\c2ccc(-c3ccccc3C(=O)O)o2)C(=O)N1c1ccc2c(c1)OCO2 | 2
CC(C)=CC([C@]12C[C@H](CO)N[C@@H]1Nc1ccccc12)S(=O)(=O)c1ccccc1 (stereo partly specified) | -8
O=C(OCc1ccccc1)[C@H](Cc1ccccc1)NC(=O)[C@@H]1CC=C[C@@H]2CCN(CCc3ccccc3)C(=O)[C@@H]21 | -4
CN(Cc1ccco1)C(=O)[C@@H](Cc1ccccc1)NC(=O)[C@H]1O[C@@H](n2ccc(=O)[nH]c2=O)[C@H](O)[C@@H]1O | -1
CC(=O)NC1CCCCN(C(C)C)C1=O (stereo unspecified) | 0
SMILES | TbREL1 inh | others
Cc1nc2c(C(=O)N3CCCC3)cnn2c(C)c1Cc1c(F)cccc1Cl | 7
CCOc1ccccc1-c1nc(C(N)=O)c2[nH]c(=O)n(-c3ccc(F)cc3)c2n1 | 0
CC(C)(C)CC(=O)Nc1nnc(SCC(=O)NC2CCCC2)s1 | 1
COC(=O)C1=CC[C@@H](NC(=O)OC(C)(C)C)[C@H](O)[C@H]1O[Si](C)(C)C(C)(C)C | -2
O=C(CSc1nnc(-c2cnccn2)n1-c1ccccc1)c1ccc(F)cc1 | -2
CCOC(=O)[C@@]12CCC3=C1N(CCC3)C(=O)[C@H](CC(=O)NCc1cccc3ccccc13)C2 | -2
CN(C)CCCN(C(=O)c1ccc2c(c1)CCCC2)c1nc2cc3c(cc2s1)OCO3 | 7
COC(=O)C1=C(C)N(Cc2cccc(C(F)(F)F)c2)C(=NCc2ccccc2C(F)(F)F)NC1c1cccc(F)c1 (stereo unspecified) | 15* | TbREL1 confirm=22*
CC(NCC(=O)Nc1ccccc1C(=O)NC1CC1)c1ccc(S(N)(=O)=O)cc1 (stereo unspecified) | 17* | TbREL1 confirm=6
NC(=O)[C@H]1CC2(CC(c3cccc(NC(=O)[C@H]4CCC(=O)N4)c3)=NO2)CN1C(=O)c1ccccc1 (stereo partly specified) | 20* | TbREL1 confirm=26*
C=CCN=C1NC(c2ccc(F)cc2)C(C(=O)OC)=C(C)N1Cc1ccccc1C(F)(F)F (stereo unspecified) | 14* | TbREL1 confirm=14*
CCN(Cc1ccccc1)S(=O)(=O)c1ccc(C(=O)N(CCCN(C)C)c2nc3c(F)cccc3s2)cc1 | 28* | TbREL1 confirm=8
COCCCNCCCCOc1ccc(C)cc1[N+](=O)[O-] | 3
CCc1ccc2nc(N(CCCN(C)C)C(=O)c3ccc(S(=O)(=O)N4CCCC4)cc3)sc2c1 | 10
CCOc1ccc2nc(NC(=O)c3cnccn3)sc2c1 | 2
CCc1nc2ccc(C(=O)N3CCCC(C(N)=O)C3)cn2c1N(C)Cc1ccc(OC)cc1 (stereo unspecified) | -5
Clc1nssc1=Nc1ccc(Br)cc1 | -1
